Laboratory results as given in PubChem BioAssay AID449762 (Southern Research Specialized Biocontainment Screening …, 2010).
The whole screen tested about 330,000 compounds, of which about 1,900 (0.58%) were called active. About 4% were inconclusive and are not listed. Rule as the data show it: inconclusive = inhibition above about 70% without an active follow-up result; inactive = below that. These entries were drawn from the full list. Results with a measured potency or affinity are listed apart.

Experiment: M. tuberculosis growth inhibition, HTS (AID 449762);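 also: bacterial growth assessed after seven days of incubation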
Conditions: M. tuberculosis H37Rv growth inhibition, 7H9 media; at 25 µM; hits give high values

With `O=c1cc(CSCc2ccc(Cl)cc2)[nH]c(=O)[nH]1` as the molecule, how does the inhibition read?
The inhibition was -3.47% (inactive).

Which inhibition does the source give for `Cc1[nH][nH]c(=O)c1N=Nc1ccc(Cl)cc1` here?
The inhibition was -1.91% (inactive).

Which inhibition does the source give for `CCCNC(=O)c1onc(CSc2ccc(Cl)cc2)c1C(=O)NCCOC` here?
Its inhibition is -3.57% (inactive).

With `Nn1c(SCc2ccc([N+](=O)[O-])cc2)nc2ccccc2c1=O` as the molecule, how does the inhibition read?
The inhibition was 16.5% (inactive).

For `CCCCn1c(N)c(C(=O)OCC2CCCO2)c2nc3ccccc3nc21` (stereo not drawn), which inhibition is on record?
The inhibition was 15.8% (inactive).

For `Nc1c(C(=O)OCC2CCCO2)c2nc3ccccc3nc2n1C1CCCCC1` (stereo not drawn), which inhibition is on record?
Its inhibition is 1.24% (inactive).

Which inhibition does the source give for `CCc1ccccc1N(CC(=O)NC1CCCCC1)C(=O)CNC(=O)c1ccco1` here?
The inhibition was 2.96% (inactive).

For `O=C(NCc1ccco1)C1CCCN(c2ncnc3c2nc2n3CCCCC2)C1` (stereo not drawn), which inhibition is on record?
The inhibition was 1.1% (inactive).

For `O=C(O)C1CCN(S(=O)(=O)c2cccc3nsnc23)CC1`, which inhibition is on record?
The inhibition was 0.03% (inactive).

For `Cc1c(C(=O)NC(=S)NCC(C)C)oc2ccccc12`, which inhibition is on record?
The inhibition was -6.41% (inactive).

With `COc1ccccc1C1c2ccc3ccccc3c2Oc2ncn(CCCO)c(=N)c21` (stereo not drawn) as the molecule, how does the inhibition read?
Its inhibition is 5.41% (inactive).

Which inhibition does the source give for `COc1ccc(C2c3ccc4ccccc4c3Oc3ncn(CCO)c(=N)c32)cc1OC` (stereo not drawn) here?
The inhibition was 6.98% (inactive).

Which inhibition does the source give for `Cc1c(Br)c([N+](=O)[O-])nn1CC(=O)c1ccccc1` here?
The inhibition was -1.84% (inactive).

For `COC(=O)Cn1c(C)nc([N+](=O)[O-])c1Br`, which inhibition is on record?
Its inhibition is 0.3% (inactive).

Which inhibition does the source give for `Cc1ccc(S(=O)(=O)NC(Cc2ccc(Cl)cc2)C(=O)O)cc1` (stereo not drawn) here?
The inhibition was 4.83% (inactive).

With `COc1ccccc1-c1c(C)oc2c(CN3CCOCC3)c(O)ccc2c1=O` as the molecule, how does the inhibition read?
The inhibition was 0.75% (inactive).

For `COc1cc(C(=O)N/N=C/c2ccsc2C)cc(OC)c1OC`, which inhibition is on record?
Its inhibition is 17.9% (inactive).

For `COc1ccc(Br)cc1/C=N/NC(=O)c1cc(OC)c(OC)c(OC)c1`, which inhibition is on record?
Its inhibition is -3.85% (inactive).

For `Cc1ccc(CCNC(=O)C2CCN(S(=O)(=O)c3ccc4nc5c(c(C(=O)O)c4c3)CCCC5)CC2)cc1`, which inhibition is on record?
Its inhibition is -1.27% (inactive).

With `Cc1nc2ncnn2c(Nc2ccc3c(c2)OCCO3)c1C` as the molecule, how does the inhibition read?
Its inhibition is 6.9% (inactive).

Which inhibition does the source give for `COc1ccc(NC(=O)COC(=O)CCC2CCCCC2)cc1` here?
Its inhibition is 8.09% (inactive).

With `COc1ccc(Cl)c2sc(N3CCN(C(=O)C4=COCCO4)CC3)nc12` as the molecule, how does the inhibition read?
Its inhibition is 35.6% (inactive).

For `O=C(C1=COCCO1)N1CCN(c2nc3ccc([N+](=O)[O-])cc3s2)CC1`, which inhibition is on record?
The inhibition was 1.78% (inactive).

Which inhibition does the source give for `COc1ccc(NC(=O)COC(=O)/C=C/c2ccccc2[N+](=O)[O-])cc1OC` here?
Its inhibition is 0.41% (inactive).

Which inhibition does the source give for `Cc1sc2ncn(CC(=O)N3CCN(c4ccccn4)CC3)c(=O)c2c1S(=O)(=O)N1CCCCC1` here?
Its inhibition is -2.75% (inactive).

For `CN1CCN(CCCN2c3ccccc3Sc3ccc(S(=O)(=O)N(C)C)cc32)CC1`, which inhibition is on record?
Its inhibition is 7.63% (inactive).

For `FC(F)(F)c1ccc2c(c1)N(CCCN1CCN(CCCl)CC1)c1ccccc1S2`, which inhibition is on record?
Its inhibition is 4.41% (inactive).

With `CS(=O)(=O)c1ccc(Cl)c(NC(=O)C2CC(=O)N(Cc3ccco3)C2)c1` (stereo not drawn) as the molecule, how does the inhibition read?
The inhibition was 3.6% (inactive).

For `S=C(NC1CCCC1)N1CCN(c2ccccn2)CC1`, which inhibition is on record?
The inhibition was -3.07% (inactive).

Which inhibition does the source give for `CC1=NN(C(=O)c2ccc(Cl)cc2)C(O)(c2ccccc2)C1` (stereo not drawn) here?
Its inhibition is 28% (inactive).

Which inhibition does the source give for `CC1=NN(C(=O)c2ccccc2)C(O)(c2ccc(Br)cc2)C1` (stereo not drawn) here?
Its inhibition is -3.64% (inactive).

Which inhibition does the source give for `Cc1cccc(NC(=O)CNC(=O)c2sc3ccccc3c2Cl)n1` here?
Its inhibition is -2.76% (inactive).

With `COc1ccc([C@@H]2CC=C(C(=O)O)[C@H](c3ccc(C(C)(C)C)cc3)N2S(=O)(=O)c2ccc(C)cc2)cc1OC` as the molecule, how does the inhibition read?
Its inhibition is 4.96% (inactive).

With `CCS(=O)(=O)c1ccc2c(c1)N(S(C)(=O)=O)CC(C(=O)NC1CC1)O2` (stereo not drawn) as the molecule, how does the inhibition read?
The inhibition was 0.09% (inactive).

Which inhibition does the source give for `On1c(-c2ccccc2)nc2ccccc21` here?
Its inhibition is 9.54% (inactive).

Which inhibition does the source give for `O=C(O)Cn1c(=O)c(-c2ccccc2)nc2ccccc21` here?
The inhibition was -12.6% (inactive).

For `N#Cc1ccccc1S(=O)(=O)N1CCN(CC(O)COc2ccccc2F)CC1` (stereo not drawn), which inhibition is on record?
Its inhibition is 3.84% (inactive).

With `N=C1C(c2ccccc2)=C(O)CN1c1cccc2ccccc12` as the molecule, how does the inhibition read?
Its inhibition is -2.85% (inactive).

With `CCOc1ccc(/C=C2\SC(=S)N(N3C(=O)C4CC4C3=O)C2=O)cc1` (stereo not drawn) as the molecule, how does the inhibition read?
The inhibition was -8.07% (inactive).

Which inhibition does the source give for `CCNC(=S)Nc1ccc2cn[nH]c2c1` here?
The inhibition was -5.21% (inactive).

For `CCc1ccc(NC(=S)Nc2ccc3cn[nH]c3c2)cc1`, which inhibition is on record?
The inhibition was 32% (inactive).

With `CCCCn1cnc2c(oc3ccccc32)c1=O` as the molecule, how does the inhibition read?
The inhibition was -0.57% (inactive).

Which inhibition does the source give for `Nc1nn(S(=O)(=O)c2ccccc2)cc1-c1cccc([N+](=O)[O-])c1` here?
The inhibition was 1.89% (inactive).

Which inhibition does the source give for `CN(C)[C@@H]1C(=O)C(C(N)=O)=C(O)[C@@]2(O)C(=O)C3=C(O)c4c(O)ccc(Cl)c4[C@@](C)(O)[C@H]3C[C@@H]12` here?
Its inhibition is 5.01% (inactive).

With `CCOc1ccc(NC(=O)CCC(=O)Oc2ccc(C)cc2)cc1` as the molecule, how does the inhibition read?
Its inhibition is -3.3% (inactive).

Which inhibition does the source give for `O=C(COC(=O)Cc1ccsc1)Nc1ccccc1` here?
Its inhibition is -4.1% (inactive).

Which inhibition does the source give for `C=CCNC(=S)NNC(=O)c1csc(CC)c1` here?
Its inhibition is -5.45% (inactive).

Which inhibition does the source give for `Cc1ccc(NC(=O)C(C)N=C2NS(=O)(=O)c3ccccc32)cc1F` (stereo not drawn) here?
The inhibition was 11% (inactive).

Which inhibition does the source give for `CC(=O)N1CCN(c2ccc([N+](=O)[O-])c(-n3nc(C)cc3C)c2)CC1` here?
Its inhibition is 1.6% (inactive).

With `CC(=O)N1CCN(c2ccc([N+](=O)[O-])cc2)CC1` as the molecule, how does the inhibition read?
Its inhibition is -5.3% (inactive).

Which inhibition does the source give for `CCOc1ccccc1OCC(=O)OCC(=O)c1c(N)n(CC(C)C)c(=O)n(C)c1=O` here?
Its inhibition is 0.88% (inactive).

For `CC(=O)OCC(=O)C1CCC2C3CC=C4CC(O)CCC4(C)C3CCC12C` (stereo not drawn), which inhibition is on record?
Its inhibition is -10.9% (inactive).

With `CN(Cc1cccc(Cl)c1Cl)C(=O)c1cccc(S(=O)(=O)N2CCN(Cc3ccccc3)CC2)c1` as the molecule, how does the inhibition read?
The inhibition was -12.3% (inactive).

With `Cc1nn(-c2ccc(F)cc2)c2nc(N)c(C#N)c(-c3ccc(O)c(O)c3)c12` as the molecule, how does the inhibition read?
The inhibition was 1.53% (inactive).

For `COc1cc(-c2c(C#N)c(=O)[nH]c3c2c(C)nn3-c2ccccc2)ccc1O`, which inhibition is on record?
The inhibition was 51.3% (inactive).

With `O=C1c2ccc([N+](=O)[O-])cc2S(=O)(=O)N1Cc1ccccc1` as the molecule, how does the inhibition read?
Its inhibition is -6.93% (inactive).

For `CCc1noc(C)c1C(=O)Nc1nc(-c2cc(C)ccc2C)c(C)s1`, which inhibition is on record?
Its inhibition is -0.88% (inactive).

For `CCc1noc(C)c1C(=O)Nc1nc2ccc(F)cc2s1`, which inhibition is on record?
The inhibition was 68.5% (inactive).
